From PubChem BioAssay
Pf growth 48h: inhibits P. falciparum growth in the first generation, 48 h. Potency, µM (titrated, usually from 28.7 µM), usual class: inhibitors. 5.9% of 310,000 active. P. falciparum luciferase growth in erythrocytes, 48 h
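Luciferase-expressing parasites in RBCs, 2% Hct / 0.1% parasitemia final; RPMI 1640 + 0.5% Albumax; 37 C, 5% CO2, one generation; luminescence read-out, lower signal = inhibition.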
Shiga inhibitor: Shiga toxin inhibition. Vero cells, Shiga toxin protein synthesis inhibition reporter. inhibition, % at 38.7 µM. 9.2% of 290,000 active. AID 2315; in the data active means inhibition mostly above about 28%, no sharp cut-off; inactive means mostly below about 43%
NS1 function inh: blocks influenza NS1 protein function | Potency, µM (highest dose often 46.1 µM) | 0.4% of 270,000 active | AID 2326; calls by dose curve; further: actives are rising curves; nearly all actives have a fitted effect of over 50% in size
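A cell-based growth assay was used: compounds that relieve NS1-induced slow growth of budding yeast raise OD600. Assay medium was yeast nitrogen base with ammonium sulphate and -URA supplement, pH 6.0, with 2% galactose.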
FBPA Giardia inh: inhibitors of Giardia lamblia fructose-1,6-bisphosphate aldolase; 0.71% of 290,000 active; Potency, µM (top dose mostly 59.6 µM), hits mostly inhibitors; AID 2451; A8B2U2; purified Giardia FBPA; further: nearly all actives have a fitted effect of over 55% in size
Target sequence (A8B2U2 whole entry, looked up): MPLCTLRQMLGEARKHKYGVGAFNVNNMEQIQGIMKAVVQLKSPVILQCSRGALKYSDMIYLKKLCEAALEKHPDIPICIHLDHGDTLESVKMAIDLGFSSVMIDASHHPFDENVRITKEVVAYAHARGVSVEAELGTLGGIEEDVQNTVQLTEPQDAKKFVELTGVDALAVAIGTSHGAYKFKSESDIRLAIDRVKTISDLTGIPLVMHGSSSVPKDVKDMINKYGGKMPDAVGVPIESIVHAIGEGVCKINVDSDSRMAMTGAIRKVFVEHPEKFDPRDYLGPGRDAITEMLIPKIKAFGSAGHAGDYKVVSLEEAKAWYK
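40 nM FBPA preincubated 10 min at RT with compound (up to 57.5 uM final), then substrate plus GAPDH/TPI/NAD/arsenate coupling and diaphorase/resazurin added. Fluorescence read after 20 min at RT, 525/598 nm.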
Pf growth 96h: P. falciparum growth inhibition at 96 hours. Potency, µM (titrated, usually from 28.7 µM), actives largely listed as inhibitors. 6.9% of 320,000 active. P. falciparum luciferase reporter growth, 96 h
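Plates of compound plus infected erythrocytes (2% hematocrit, 0.05% parasitemia final) incubate 96 hours, 37 C, 5% CO2. Detection reagent added; reduced luminescence from the parasites' luciferase reporter flags inhibition.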
Cycloheximide cs: counter-screen hit for Shiga toxin inhibitors, cycloheximide; cell reporter, cycloheximide protein synthesis inhibition counterscreen; max response, %; 12% of 300,000 active; in the data active means max response mostly above about 13%, no sharp cut-off; inactive means mostly below about 14%; further: read at 38.3 µM for the half of the compounds with a filed dose
Each line names hits and unclear results; the compound was inactive in the other large screens; ! = repeats disagree. The list is not random: actives were taken first. Their share in the collection is about 21%. Unless noted, the call rests on the fitted dose curve; in most records, active means well fitted curve in the direction sought with a large enough effect; inconclusive means small, poorly fitted or top-dose-only effect, or another doubt; inactive means no such curve, though single readings can be large; an effect the other way counts as inactive or inconclusive.

O=C(CSc1nc2ccccc2c(=O)n1-c1ccccc1)N1CCCC1	none (no result: Pf growth 96h)
Cc1ccc(Nc2nc(N)nc(CSc3nncn3C)n2)cc1	Shiga inhibitor 64, Cycloheximide cs 28
CC(C)(C)C(=O)Nc1ccc(S(=O)(=O)N2CCC(c3nc4ccccc4[nH]3)CC2)cc1	Pf growth 48h 13µM, Pf growth 96h 8.3µM (no result: Shiga inhibitor, NS1 function inh, FBPA Giardia inh, Cycloheximide cs)
S=C(c1ccc(-c2ccccc2Cl)o1)N1CCOCC1	Shiga inhibitor 93, Cycloheximide cs 24 (no result: Pf growth 96h)
C(=C\n1nnc2ccccc21)/c1ccccn1	none (no result: Shiga inhibitor, NS1 function inh, FBPA Giardia inh, Cycloheximide cs)
NC(=O)c1ccsc1NC(=O)COC(=O)C1CC2CCCC(C1)C2=O (centres undefined)	Cycloheximide cs 14
CCOC(=O)c1ccc(NC(=O)Nc2cc(C)cc(C)n2)cc1	none (no result: NS1 function inh)
CC(=O)Nc1ccc(N=c2cc([N+](=O)[O-])cc(Cl)n2O)cc1	none
CCN(CC)C(=O)Cn1cc(S(=O)(=O)CC(=O)Nc2cc(OC)ccc2OC)c2ccccc21	Pf growth 48h inconclusive, Pf growth 96h inconclusive (no result: FBPA Giardia inh)
O=C(CNC(=O)c1cc(S(=O)(=O)N2CCCCC2)ccc1N1CCOCC1)Nc1ccc(F)c(F)c1	Pf growth 48h inconclusive (no result: Shiga inhibitor, NS1 function inh, FBPA Giardia inh, Cycloheximide cs)
O=C(NCC1CCCO1)c1ccc2nc(N3CCCCC3)sc2c1 (centres undefined)	Shiga inhibitor 88, Cycloheximide cs 51
Cc1ccc(C(=O)NCc2ccccc2)cc1Br	Pf growth 96h inconclusive, Cycloheximide cs 17
Cc1csc(SCC(=O)Nc2cc(S(=O)(=O)N(C)C)ccc2C)n1	none (no result: Shiga inhibitor, NS1 function inh, FBPA Giardia inh, Cycloheximide cs)
CCCCN(C(=O)CCCSc1nc2ccccc2[nH]1)c1c(N)n(Cc2ccccc2)c(=O)[nH]c1=O	Pf growth 48h inconclusive, Pf growth 96h inconclusive
CCN1CCN(Cc2ccccc2NC(=O)Nc2ccc(C)cc2)CC1	Shiga inhibitor 36, Cycloheximide cs 24
O=C(NC(=S)NCC1CCCO1)c1ccccc1 (centres undefined)	Shiga inhibitor 34, Cycloheximide cs 31
Cc1ccc(C(=O)N2CCN(c3cccc(Cl)c3)CC2)cc1C	none (no result: Pf growth 96h)
Cn1c(=O)[nH]c(=O)c2c1nc(CN1CCN(c3ccc(F)cc3)CC1)n2CCc1ccccc1	Pf growth 48h inconclusive, Pf growth 96h 10.4µM
Nc1c(S(=O)(=O)O)cc(Nc2cccc(S(N)(=O)=O)c2)c2c1C(=O)c1ccccc1C2=O	none (no result: Pf growth 48h, Shiga inhibitor, FBPA Giardia inh, Pf growth 96h, Cycloheximide cs)
Cc1ccc(NC(=O)N2CCCC2C(=O)Nc2nnc(C(C)C)s2)cc1 (centres undefined)	none
CCNC(=O)c1c(NC(=O)C2COc3ccccc3O2)sc2c1CCCC2 (centres undefined)	Pf growth 48h inconclusive
CCn1c(C)nc2cc(C(=O)NNC(=O)c3ccc(C)cc3)ccc21	none (no result: Shiga inhibitor, NS1 function inh, FBPA Giardia inh, Cycloheximide cs)
Cc1c(CN2CCc3c([nH]c4ccccc34)C2C2CCCCC2)cnn1C (centres undefined)	Pf growth 48h inconclusive, Pf growth 96h 5.9µM
C=CCC1CCCC(=O)N2CCCC12 (centres undefined)	none (no result: Pf growth 48h, NS1 function inh, Pf growth 96h)
CC(=O)Cc1nsc(Nc2ccc(Cl)cc2)n1	Shiga inhibitor 86, Cycloheximide cs 61
CN(Cc1ccccc1)CC(O)COc1ccc(CNCCOc2cccnc2)cc1 (centres undefined)	Pf growth 48h 13µM, Pf growth 96h inconclusive
O=C(CSc1nnc(COc2ccccc2)n1-c1ccccc1)c1cccs1	Pf growth 96h inconclusive, Cycloheximide cs 34.3
CCCN(C(=O)Cc1csc(-c2ccccc2)n1)C1CCS(=O)(=O)C1 (centres undefined)	none (no result: Shiga inhibitor, NS1 function inh, FBPA Giardia inh, Cycloheximide cs)
COc1cc(Cl)ccc1OCc1cc(C(=O)NCc2cc(C(C)C)no2)no1	Shiga inhibitor 53, Cycloheximide cs 67 (no result: FBPA Giardia inh)
CCCc1nc(SCc2ccccc2Cl)n[nH]1	Cycloheximide cs 23.7 (no result: Pf growth 48h)
Oc1ccccc1C1=Nc2ccccc2N=C(c2ccco2)C1	Cycloheximide cs 12.6
c1ccc(Oc2cccc(CN3CCOCC3)c2)cc1	Cycloheximide cs 28 (no result: Pf growth 96h)
CCCC(NS(=O)(=O)c1ccc(-c2ccc(=O)[nH]n2)s1)c1cccs1 (centres undefined)	Shiga inhibitor 23.3, Pf growth 96h inconclusive, Cycloheximide cs 23.5 (no result: FBPA Giardia inh)
COc1ccc(S(=O)(=O)Oc2ccc3ccccc3c2)cc1	Shiga inhibitor 22.6, Pf growth 96h inconclusive, Cycloheximide cs 23.1
O=C(CCCCCN1C(=O)c2cccc3cccc(c23)C1=O)NCCO	none (no result: NS1 function inh)
Cc1cccc(NC(=O)c2c(O)c3ccccc3[nH]c2=O)c1	Shiga inhibitor 38, Cycloheximide cs 33
Cc1cccc(CSC2=NCCN2S(=O)(=O)c2ccc(F)cc2)c1	Pf growth 96h inconclusive
C[n+]1ccn(CC(=O)c2ccc(Cl)cc2)c1	none
Cc1ccc(SCC(=O)OCC(=O)NC2(C#N)CCCCC2)cc1	none (no result: FBPA Giardia inh)
CC1CC(NC(=O)Cc2ccc(Br)cc2)CC(C)(C)C1 (centres undefined)	Pf growth 48h 11.7µM, Pf growth 96h inconclusive
NC1(C(=O)O)CC(C(=O)O)C1 (centres undefined)	FBPA Giardia inh 5.6µM! (no result: Pf growth 48h, Shiga inhibitor, NS1 function inh, Pf growth 96h, Cycloheximide cs)
Cc1c(Cl)cccc1NC(=O)CSc1ncnc2c1cnn2CCO	none (no result: FBPA Giardia inh)
CCc1nnc2n1N=C(c1ccc(-c3ccc(Cl)cc3Cl)o1)CS2	none (no result: Pf growth 48h, Shiga inhibitor, FBPA Giardia inh, Pf growth 96h, Cycloheximide cs)
COc1ccc(NC(=O)[C@H](C)NC(=O)[C@@H]2Cc3ccccc3CN2C(=O)OC(C)(C)C)cc1	Pf growth 48h inconclusive, Pf growth 96h inconclusive
COc1ccc2c(c1)O[C@@H](c1cccc(C(F)(F)F)c1)[C@H](OC(=O)NCCOc1ccccc1)C2=O	none (no result: Pf growth 48h, Shiga inhibitor, NS1 function inh, Pf growth 96h, Cycloheximide cs)
COc1ccc(/C(N)=N/OC(=O)Cc2ccc(C)cc2)cc1	Shiga inhibitor 50, Cycloheximide cs 30
COc1ccc(S(=O)(=O)N2CCN(C(=O)COc3ccccc3)CC2)cc1	Pf growth 96h 7.38µM
CN(C)CN1C(=O)S/C(=C2/C(=O)N(CN(C)C)c3ccccc32)C1=O	none (no result: Pf growth 48h, Shiga inhibitor, FBPA Giardia inh, Pf growth 96h, Cycloheximide cs)
CC(=O)Nc1ccc(S(=O)(=O)N2CCOCC2)cc1	Pf growth 96h 2.9µM
O=C(NNC(=O)c1ccc2[nH]c(=O)c(=O)[nH]c2c1)c1cccc(Br)c1	none
C/C=C(\C)CN1CCC(Oc2cc(C(=O)NC3CC3)ccc2OC)CC1	none (no result: FBPA Giardia inh)
CC1CCN(C(=S)NC(=O)c2ccco2)CC1	Cycloheximide cs 33.1 (no result: FBPA Giardia inh)
Cc1ccc(C2(CCNCc3ccco3)CCOC(C(C)C)C2)cc1 (centres undefined)	Pf growth 48h inconclusive, Pf growth 96h inconclusive
CCOC(=O)C(C)On1c(-c2cccc(Cl)c2)nc2ccc([N+](=O)[O-])cc21 (centres undefined)	Pf growth 48h inconclusive, Shiga inhibitor 101.9, FBPA Giardia inh inconclusive, Cycloheximide cs 45.7 (no result: Pf growth 96h)
OC(CN1CCN(c2ccccc2)CC1)c1ccc2c(c1)CCN2 (centres undefined)	NS1 function inh inconclusive, Pf growth 96h 9.3µM
CCN(Cc1ccccc1)S(=O)(=O)c1ccc(F)cc1	none
CSc1ccc(NC(=O)c2cccnc2)cc1C#N	Shiga inhibitor 51 (no result: NS1 function inh)
CCCCCCCCCCCCCC(=O)N[C@H](C)[C@@H](O)c1ccccc1	none (no result: Pf growth 48h, Shiga inhibitor, NS1 function inh, Pf growth 96h, Cycloheximide cs)
